Measured values: the supplement of paper PMC3334620
Whole data set: some 33,000 sequences, median “E-score (-0.5 to 0.5)” near -0.036, cut for the highest 2% near 0.37. For the sample, the highest values were picked, then their nearest neighbours and some sequences at random.

Molecular target: T1, Yer064c (UniProt P40041)
T1 sequence: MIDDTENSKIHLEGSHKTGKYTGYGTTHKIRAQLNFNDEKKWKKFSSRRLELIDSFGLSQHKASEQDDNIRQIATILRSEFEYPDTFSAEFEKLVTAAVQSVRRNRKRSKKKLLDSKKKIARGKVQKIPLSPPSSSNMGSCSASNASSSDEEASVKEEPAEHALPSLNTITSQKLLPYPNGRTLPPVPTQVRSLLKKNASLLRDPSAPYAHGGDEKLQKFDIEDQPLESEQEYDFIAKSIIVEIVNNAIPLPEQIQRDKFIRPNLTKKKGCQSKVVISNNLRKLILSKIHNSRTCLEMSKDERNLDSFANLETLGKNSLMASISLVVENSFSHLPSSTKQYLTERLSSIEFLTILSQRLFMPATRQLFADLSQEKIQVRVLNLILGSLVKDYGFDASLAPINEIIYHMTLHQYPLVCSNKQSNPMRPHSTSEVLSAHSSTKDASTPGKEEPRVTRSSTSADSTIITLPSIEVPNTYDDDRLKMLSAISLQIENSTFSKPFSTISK
Test: PBM E-score (8-mer binding enrichment) (E-score (-0.5 to 0.5)); higher = stronger / more preferred TF binding
Conditions: protein concentration: 200 nM; construct: GST-full length
Summary of the method: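 Yeast transcription factors carrying a GST tag, as full-length proteins or DNA-binding domains, were produced by PURExpress in vitro transcription/translation. About 100-200 nM protein was applied to universal all-10-mer Agilent arrays, double-stranded by primer extension on fresh or once-stripped slides. Bound protein was detected with fluorescent anti-GST, and scans were normalised with masliner. The Universal PBM Analysis Suite gave each ungapped eight-base word, pooled with its reverse complement, an E-score, a modified Wilcoxon-Mann-Whitney statistic.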

Row | Sequence | PBM E-score
1 | GGTGATGA | 0.191
2 | TAGACTGA | 0.122
3 | CAACAGGG | -0.202
4 | GGAATTCA | -0.0346
5 | ACCCAGAT | -0.0932
6 | CCCGTGCC | -0.103
7 | CCTTTATC | -0.243
8 | CACACCCA | 0.0764
9 | AAGACTAC | 0.413
10 | CAATCATA | 0.371
11 | TCAACAGA | 0.211
12 | GACGACTC | 0.442
13 | ACGATTAA | 0.26
14 | ACTCACGC | 0.357
15 | AATATATC | -0.0361
16 | GATGAACC | 0.0652
17 | GAAGACTC | 0.446
18 | CACTATGC | 0.0417
19 | GAAGAGTC | 0.426
20 | ACGCGACG | -0.164
21 | CAACGTGC | -0.137
22 | CTAAACTA | 0.0923
23 | TCCCTTCA | 0.091
24 | AATAGAAA | -0.119
25 | CTTAGTCA | 0.483

Row | Sequence | PBM E-score
26 | GGACGTAC | -0.0832
27 | ACTCATTC | 0.394
28 | CACGACGA | 0.044
29 | AGAATCGC | 0.127
30 | AGACTAGA | 0.276
31 | AAGACTTC | 0.241
32 | AATGACCG | -0.203
33 | CCGAATCA | 0.348
34 | ATAGTCAT | 0.489
35 | CCAGAGTC | 0.38
36 | ACCTCGGC | -0.153
37 | ATGCCAAG | -0.0388
38 | AAGTCTCC | 0.107
39 | ATGGGCGA | 0.0478
40 | AAGTTGTA | -0.0146
41 | AAGCGACT | 0.369
42 | AGACTAAC | 0.413
43 | CCAGTCGA | 0.00412
44 | CGGTCAAG | -0.055
45 | CCTGAGGC | -0.16
46 | ATTCATGC | 0.137
47 | CTCAATCC | 0.146
48 | ACTCTTCG | 0.213
49 | AGTCACAA | 0.46
50 | CATCCTAA | 0.0625

Row | Sequence | PBM E-score
51 | GAGACTGA | 0.28
52 | AAGCTTAA | 0.0226
53 | AGTACACA | 0.239
54 | AAGACTGT | 0.254
55 | CAAACGCA | -0.0486
56 | AACTCGAA | -0.0714
57 | ACAAAACT | -0.0935
58 | CTCAATCA | 0.402
59 | CTGATTCC | 0.301
60 | CGAGTCAA | 0.444
61 | CCTAAAGA | 0.0245
62 | ACGAGTTG | -0.0661
63 | AGGGATAG | -0.255
64 | AACGGCTT | -0.309
65 | AGTCAGCC | 0.458
66 | AACTCTCA | 0.0457
67 | CACTTTGA | 0.184
68 | GCTACTAA | -0.101
69 | GAGTACCA | 0.252
70 | GCGACTGA | 0.31
71 | ACTGACTC | 0.461
72 | TAGCTAAA | 0.0446
73 | GGGACACA | 0.0557
74 | CTAACCGA | 0.171
75 | CACTTACC | 0.0118

Row | Sequence | PBM E-score
76 | CTCGGCCC | -0.206
77 | TAAGACAA | -0.0363
78 | ATATCATC | -0.113
79 | GCCAAAAA | 0.0564
80 | CACTAAGA | 0.119
81 | CCATAGTA | 0.0975
82 | GGCCTGTA | -0.386
83 | ATCAGAAC | 0.127
84 | AGCGATCC | -0.315
85 | AATCACGA | 0.347
86 | AATTCAAC | -0.0608
87 | AAGTCAGC | 0.422
88 | ATTTGTCG | -0.0532
89 | AATGAATT | 0.0966
90 | ACGATTCA | 0.298
91 | CCACAAAG | -0.0168
92 | AATCACAC | 0.39
93 | GACTAATA | 0.445
94 | CATTCAAA | -0.0755
95 | TATTAACA | 0.0799
96 | CTTTAGTC | 0.416
97 | AGGATTAA | 0.253
98 | GTTTTGGA | 0.197
99 | TAATGGCA | -0.172
100 | GAGATAGA | -0.206

Row | Sequence | PBM E-score
101 | GGAGACAA | -0.173
102 | GAATCACC | 0.456
103 | CTACTCAG | 0.132
104 | CAAAGTCC | -0.222
105 | CGCCGAAA | -0.059
106 | ATTCACTC | 0.0742
107 | CATCATCG | 0.125
108 | TGAGGAAA | -0.0935
109 | ACCGGCAG | -0.243
110 | TGACGACA | 0.102
111 | GAGTCTCA | 0.411
112 | AGTGACTG | 0.403
113 | AGGGAGTC | 0.44
114 | ACGGGCCT | -0.363
115 | TACGACAA | 0.0113
116 | GGTAGGGA | -0.0117
117 | CATCATGC | 0.0857
118 | AAGTCAGA | 0.341
119 | ACTCATAT | 0.368
120 | ATGTCATG | 0.214
121 | TGCGGTAA | 0.0977
122 | ACTAGTCT | 0.345
123 | ACAAGTCA | 0.374
124 | AAGTAGTG | -0.157
125 | CGTACGCA | -0.195

Row | Sequence | PBM E-score
126 | CAACACAC | 0.0236
127 | AGCGAGTC | 0.405
128 | AAGGACGA | -0.0247
129 | ACGAAGGG | -0.192
130 | CACGACGC | -0.163
131 | AAGGGAGA | 0.039
132 | AATGAATG | -0.0293
133 | ACGTCACC | -0.162
134 | CGCCTTTA | 0.0724
135 | ATCCGGGA | -0.104
136 | GTAATCAC | 0.413
137 | AAAACTCT | -0.168
138 | ATTCATTG | 0.214
139 | ACTACGAC | 0.302
140 | AACGTGGC | -0.0783
141 | AATCAGTG | 0.239
142 | CGGACTTA | 0.203
143 | AAAACTAA | 0.134
144 | GCACCCCC | -0.268
145 | CCTAAGTC | 0.276
146 | AGTCGTGG | 0.373
147 | AGGACTCC | 0.335
148 | CAGTCCTA | 0.183
149 | ACAATGCT | -0.0617
150 | CGAGACTC | 0.369

Row | Sequence | PBM E-score
151 | AATCTTCG | 0.25
152 | AGGTCATC | 0.18
153 | CGAGGGAA | -0.0997
154 | CTAATCGC | 0.128
155 | CGTTAGTC | 0.45
156 | CAAGTCAG | 0.306
157 | CCCAGTCA | 0.316
158 | CGTCATAG | -0.0141
159 | TGTCATAA | 0.0821
160 | AACGACAC | -0.105
161 | AGACTACT | 0.376
162 | ACGTAGTG | -0.132
163 | ACATGAGA | 0.284
164 | AATCAAGG | 0.245
165 | GGGACGCA | -0.165
166 | AGACCAGG | -0.166
167 | GATTTGGA | 0.0961
168 | GGGTTTCA | -0.23
169 | AATGATTA | 0.449
170 | AAAGTCGT | 0.258
171 | CGATGTCA | -0.0638
172 | ACTAATCC | 0.208
